# Measured values as given in the supplement of paper PMC8728848.
# This is one part of a sample in which the strongest signals are shown more often than they occur.
# Key:
# Experiment in all cases: glycan array binding signal (z-score within array); higher = stronger binding
# Conditions in all cases: glycan notation: IUPAC condensed, linker removed
# [1] = target: GalNAc(b1-4)GlcNAc(b1-2)Man(a1-3)[GalNAc(b1-4)GlcNAc(b1-2)Man(a1-6)]Man(b1-4)GlcNAc(b1-4)GlcNAc
# Outline: (§1)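 The Consortium for Functional Glycomics database supplied 3228 glycan arrays, of which those lacking an available protein sequence were dropped. The binding signal, a within-array Z-score, was averaged across arrays of the same protein sequence and across linkers. Negative scores can be read as non-binding.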
# [2] = target: GlcNAc(b1-2)[GlcNAc(b1-4)]Man(a1-3)[GlcNAc(b1-2)Man(a1-6)]Man(b1-4)GlcNAc(b1-4)GlcNAc
# Outline: as §1
# GlcNAc(b1-3)Gal(b1-4)Glc = target: GlcNAc(b1-3)Gal(b1-4)Glc
# Outline: as §1
# [3] = target: GlcNAc(b1-3)Gal(b1-4)GlcNAc(b1-3)Gal(b1-4)GlcNAc(b1-2)[GlcNAc(b1-3)Gal(b1-4)GlcNAc(b1-3)Gal(b1-4)GlcNAc(b1-6)]Man(a1-6)[GlcNAc(b1-3)Gal(b1-4)GlcNAc(b1-3)Gal(b1-4)GlcNAc(b1-2)Man(a1-3)]Man(b1-4)GlcNAc(b1-4)[Fuc(a1-6)]GlcNAc
# Outline: as §1
# [4] = target: GlcNAc(b1-3)Gal(b1-4)GlcNAc(b1-3)Gal(b1-4)GlcNAc(b1-3)Gal(b1-4)GlcNAc(b1-2)[GlcNAc(b1-3)Gal(b1-4)GlcNAc(b1-3)Gal(b1-4)GlcNAc(b1-3)Gal(b1-4)GlcNAc(b1-6)]Man(a1-6)[GlcNAc(b1-3)Gal(b1-4)GlcNAc(b1-3)Gal(b1-4)GlcNAc(b1-3)Gal(b1-4)GlcNAc(b1-2)Man(a1-3)]Man(b1-4)GlcNAc(b1-4)[Fuc(a1-6)]GlcNAc
# Outline: as §1
# [5] = target: GlcNAc(b1-3)Gal(b1-4)GlcNAc(b1-3)Gal(b1-4)GlcNAc(b1-3)Gal(b1-4)GlcNAc(b1-3)Gal(b1-4)GlcNAc(b1-2)[GlcNAc(b1-3)Gal(b1-4)GlcNAc(b1-3)Gal(b1-4)GlcNAc(b1-3)Gal(b1-4)GlcNAc(b1-3)Gal(b1-4)GlcNAc(b1-6)]Man(a1-6)[GlcNAc(b1-3)Gal(b1-4)GlcNAc(b1-3)Gal(b1-4)GlcNAc(b1-3)Gal(b1-4)GlcNAc(b1-3)Gal(b1-4)GlcNAc(b1-2)Man(a1-3)]Man(b1-4)GlcNAc(b1-4)[Fuc(a1-6)]GlcNAc
# Outline: as §1
# [6] = target: GlcNAc(b1-3)[GlcNAc(b1-6)]Gal(b1-4)GlcNAc
# Outline: as §1
# [7] = target: GlcNAc(b1-3)[GlcNAc(b1-6)]GlcNAc(b1-4)GlcNAc
# Outline: as §1
# [8] = target: GlcNAc(b1-4)Gal(b1-4)GlcNAc
# Outline: as §1
# [9] = target: GlcNAc(b1-4)GlcNAc(b1-4)GlcNAc(b1-4)GlcNAc(b1-4)GlcNAc(b1-4)GlcNAc
# Outline: as §1
# [10] = target: Man(a1-3)[Man(a1-6)]Man(b1-4)GlcNAc(b1-4)[Fuc(a1-6)]GlcNAc
# Outline: as §1
# [11] = target: Neu5Ac(a2-3)Gal(b1-3)GalNAc(b1-3)Gal(a1-4)Gal(b1-4)Glc
# Outline: as §1
# [12] = target: Neu5Ac(a2-3)Gal(b1-3)GlcNAc(b1-2)Man(a1-3)[Neu5Ac(a2-3)Gal(b1-3)GlcNAc(b1-2)Man(a1-6)]Man(b1-4)GlcNAc(b1-4)GlcNAc
# Outline: as §1
# [13] = target: Neu5Ac(a2-3)Gal(b1-4)GlcNAc(b1-2)[Neu5Ac(a2-3)Gal(b1-4)GlcNAc(b1-4)]Man(a1-3)[GlcNAc(b1-4)][Neu5Ac(a2-3)Gal(b1-4)GlcNAc(b1-4)Man(a1-6)]Man(b1-4)GlcNAc(b1-4)GlcNAc
# Outline: as §1
# [14] = target: Neu5Ac(a2-3)Gal(b1-4)GlcNAc(b1-3)Gal(b1-4)GlcNAc(b1-3)Gal(b1-4)GlcNAc
# Outline: as §1
# [15] = target: Neu5Ac(a2-3)Gal(b1-4)GlcNAc(b1-6)[Gal(b1-3)]GalNAc
# Outline: as §1
# [16] = target: Neu5Ac(a2-6)Gal(b1-4)GlcNAc(b1-2)Man(a1-6)[Man(a1-3)]Man(b1-4)GlcNAc(b1-4)GlcNAc
# Outline: as §1
# [17] = target: Neu5Ac(a2-6)Gal(b1-4)GlcNAc(b1-3)Gal(b1-4)[Fuc(a1-3)]GlcNAc(b1-3)Gal(b1-4)[Fuc(a1-3)]GlcNAc
# Outline: as §1
# [18] = target: Neu5Ac(a2-8)Neu5Ac(a2-3)[Gal(b1-3)GalNAc(b1-4)]Gal(b1-4)Glc
# Outline: as §1
# [19] = target: Neu5Ac(a2-8)Neu5Ac(a2-3)[GalNAc(b1-4)]Gal(b1-4)Glc
# Outline: as §1
# [20] = target: Neu5Ac(a2-8)Neu5Ac(a2-8)Neu5Ac
# Outline: as §1
binder,measurement,setting,value
Gal 8 (Homo sapiens) (protein) MLSLNNLQNIIYNPVIPYVGTIPDQLDPGTLIVICGHVPSDADRFQVDLQNGSSVKPRADVAFHFNPRFKRAGCIVCNTLINEKWGREEITYDTPFKREKSFEIVIMVLKDKFQVAVNGKHTLLYGHRIGPEKIDTLGIYGKVNIHSIGFSFSSDLQSTQASSLELTEISRENVPKSGTPQLQTVSPSWDLQGHGSETFCSVLWTRVFLEIAFCRPIGLTVASFQSLPFAARLNTPMGPGRTVVVKGEVNANAKSFNVDLLAGKSKDIALHLNPRLNIKAFVRNSFLQESWGEEERNITSFPFSPGMYFEMIIYCDVREFKVAVNGVHSLEYKHRFKELSSIDTLEINGDIHLLEVRSW,glycan array binding signal (z-score),[1],-0.353
same,glycan array binding signal (z-score),[2],-0.354
same,glycan array binding signal (z-score),GlcNAc(b1-3)Gal(b1-4)Glc,-0.338
same,glycan array binding signal (z-score),[3],5.71
same,glycan array binding signal (z-score),[4],4.87
same,glycan array binding signal (z-score),[5],6.06
same,glycan array binding signal (z-score),[6],-0.41
same,glycan array binding signal (z-score),[7],-0.727
same,glycan array binding signal (z-score),[8],-0.2
same,glycan array binding signal (z-score),[9],-0.392
same,glycan array binding signal (z-score),[10],-0.357
same,glycan array binding signal (z-score),[11],0.798
same,glycan array binding signal (z-score),[12],-0.328
same,glycan array binding signal (z-score),[13],-0.314
same,glycan array binding signal (z-score),[14],2.12
same,glycan array binding signal (z-score),[15],-0.143
same,glycan array binding signal (z-score),[16],-0.357
same,glycan array binding signal (z-score),[17],-0.378
same,glycan array binding signal (z-score),[18],-0.355
same,glycan array binding signal (z-score),[19],-0.398
same,glycan array binding signal (z-score),[20],-0.396
